Screening results as filed in PubChem BioAssay.
The list is not random: actives were taken first. Their share in the collection is about 1.6%.
KCNQ2 inh: rat KCNQ2 potassium channel inhibitors, primary screen, cell-based, CHO-K1, FluxOR thallium flux, B-score; Potassium voltage-gated channel subfamily KQT member 2 (Rattus norvegicus), O88943; 20 min; active compounds read low; AID 2156, 2009; B-score at 10 µM; hit rate 1.1% among 310,000;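 active = fluorescence ratio B-score at most minus 3 library SDs, with starting brightness B-score within 2 library SDs, cut at about -5.5 in these data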
KCNQ2 enhance: potentiators of rat KCNQ2 potassium channel; hit rate 0.54% among 310,000; AID 2239, 2010; Potassium voltage-gated channel subfamily KQT member 2 (Rattus norvegicus), O88943; B-score at 10 µM; CHO-K1 KCNQ2, FluxOR thallium flux fluorescence; active compounds read high;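 active = fluorescence ratio B-score at least 3 SD of library B-scores, with initial fluorescence B-score within 3 of them, cut at about 5.3 in these data; same plate scores as AID 2156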;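 note: B-score of peak minus minimum over baseline fluorescence ratio after K+ and Tl+ stimulus; positive B-score means potentiation of KCNQ2 with more thallium influx and brighter signal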
KCNQ2 inh conf: rat KCNQ2 potassium channel inhibitors, confirmation, cell-based, thallium flux. activity change, negative = inhibition, % at 10 µM. KCNQ2-expressing cells, inhibition; active compounds read low. shares compounds with KCNQ2 inh. hit rate 57% among 1,000;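 note: 0% = vehicle wells and values are ratio percent relative to vehicle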
KCNQ1 spec: human KCNQ1 channel inhibition, counter-screen for KCNQ2 inhibitor project, cell-based, FluxOR thallium flux | KCNQ1-expressing cells, FluxOR thallium flux fluorescence; active compounds read low | activity change, negative = inhibition, % at 10 µM | hit rate 15% among 1,000 | AID 493026, 2011 | shares compounds with KCNQ2 inh;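 active = activity change at least 3 SD of negative controls below their mean in both duplicate wells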;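 note: CHO cells stably transfected with KCNQ1 and depolarized by potassium stimulus; peak minus minimum fluorescence over baseline after thallium addition; 0% = vehicle negative control and -100% = blank without thallium stimulus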
Target sequence (P51787 whole entry, looked up): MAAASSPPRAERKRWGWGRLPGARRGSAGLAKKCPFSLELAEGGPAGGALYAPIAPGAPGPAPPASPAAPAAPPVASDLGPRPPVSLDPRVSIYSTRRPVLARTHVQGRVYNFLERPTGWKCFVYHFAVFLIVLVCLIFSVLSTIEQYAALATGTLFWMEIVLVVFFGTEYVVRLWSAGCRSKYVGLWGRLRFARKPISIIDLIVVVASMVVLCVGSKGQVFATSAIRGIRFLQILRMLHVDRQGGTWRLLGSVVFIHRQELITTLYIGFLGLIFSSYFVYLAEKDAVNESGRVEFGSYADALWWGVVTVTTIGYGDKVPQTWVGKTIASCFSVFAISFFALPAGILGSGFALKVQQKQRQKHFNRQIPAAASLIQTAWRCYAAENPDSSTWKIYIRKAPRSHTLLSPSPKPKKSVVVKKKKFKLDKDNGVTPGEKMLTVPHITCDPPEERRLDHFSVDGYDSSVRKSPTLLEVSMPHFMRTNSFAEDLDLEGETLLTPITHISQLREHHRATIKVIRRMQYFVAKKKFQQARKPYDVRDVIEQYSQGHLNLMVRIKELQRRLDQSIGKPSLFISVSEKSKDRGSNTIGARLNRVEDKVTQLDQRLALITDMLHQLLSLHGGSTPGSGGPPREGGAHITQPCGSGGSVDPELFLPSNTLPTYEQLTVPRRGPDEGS
CHO Tl ctr: thallium flux change in parental CHO cells, counter-screen for KCNQ2 inhibitor project | hit rate 14% among 1,000 | active compounds read low | activity change, % at 10 µM | shares compounds with KCNQ2 inh;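 note: 0% = vehicle negative controls with stimulus buffer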
KCNQ2 inh confirm: rat KCNQ2 channel inhibitors, confirmation, cell-based, automated patch clamp, single concentration; shares compounds with KCNQ2 inh; hit rate 49% among 550; calls only at 10 µM; KCNQ2-expressing cells, automated patch clamp current; AID 588531, 2011
An asterisk follows results filed as active. Unless noted, the rule behind the calls is not given here.

For CCSc1nc2ccccc2c(=O)n1C1CCOC(C)(C)C1 (stereo not drawn) the results were KCNQ2 inh inactive.
For COC(=O)C1CC(c2ccc(Cl)cc2)=NO1 (stereo not drawn) the results were KCNQ2 inh inactive and KCNQ2 enhance 0.02.
`COc1ccc(S(=O)(=O)Nc2ccc(NC(C)=O)cc2)cc1[N+](=O)[O-]` gave KCNQ2 inh inactive.
`CN1CCN(CC(O)COc2ccc(Cl)cc2)CC1` (stereo not drawn) gave KCNQ2 inh inactive and KCNQ2 enhance 0.21.
COc1ccc(C(=O)Nc2cc(OC)ccc2OC)cc1 was read as KCNQ2 inh inactive and KCNQ2 enhance 0.02.
Screening CCN(c1ccc(OC)cc1)S(=O)(=O)N1CCCC(C(=O)NCc2ccccc2Br)C1 (stereo not drawn) returned KCNQ2 inh -10*, KCNQ2 enhance -10, KCNQ2 inh conf inactive, KCNQ1 spec inactive and CHO Tl ctr inactive.
Cc1ccc(S(=O)(=O)N(C)CC(=O)Nc2nc3ccccc3s2)cc1 was read as KCNQ2 inh inactive.
Screening O=C(NCc1ccc(Cl)cc1)c1cnn2ccccc12 returned KCNQ2 inh inactive.
`O=C(NCCc1ccccc1)c1oc2ccccc2c1COc1ccccc1` gave KCNQ2 inh -9*, KCNQ2 enhance -9, KCNQ2 inh conf -24%*, KCNQ1 spec inactive, CHO Tl ctr inactive and KCNQ2 inh confirm inactive.
Screening CN(C)S(=O)(=O)c1ccc(N2CCCC2)c(C(=O)NNC(=O)COc2ccccc2F)c1 returned KCNQ2 inh -8.3*, KCNQ2 enhance -8.3, KCNQ2 inh conf -22%*, KCNQ1 spec inactive, CHO Tl ctr inactive and KCNQ2 inh confirm active.
Screening Cc1cccc(NC(=O)C2CCCN(S(=O)(=O)c3ccc4[nH]c(=O)ccc4c3)C2)c1 (stereo not drawn) returned KCNQ2 inh inactive.
`CSc1ccc(OC2CCN(Cc3ccccc3)CC2)cc1` gave KCNQ2 inh inactive.
`COc1cc(/C=C2\CCn3c2nc2cc(C(=O)O)ccc2c3=O)ccc1OC(F)F` gave KCNQ2 inh inactive.
`N#CC(C#N)=C1C=CC=CN1/C(=C\c1ccccc1)C(=O)c1cccs1` gave KCNQ2 inh -10*, KCNQ2 enhance -10, KCNQ2 inh conf inactive, KCNQ1 spec inactive and CHO Tl ctr inactive.
Screening Cc1ccc(Sc2c(C)nn(C(=O)c3cccc(S(=O)(=O)N4CCOCC4)c3)c2C)cc1 returned KCNQ2 inh -9*, KCNQ2 enhance -9, KCNQ2 inh conf -33%*, KCNQ1 spec inactive, CHO Tl ctr inactive and KCNQ2 inh confirm inactive.
COc1cccc(CSc2nc3sc(C)c(C)c3c(=O)n2Cc2ccco2)c1 was read as KCNQ2 inh -8.8*, KCNQ2 enhance -8.8, KCNQ2 inh conf -28%*, KCNQ1 spec inactive, CHO Tl ctr inactive and KCNQ2 inh confirm inactive.
CN1CCN(S(=O)(=O)c2cccc(C(=O)Nc3ccccc3N3CCOCC3)c2)CC1 was read as KCNQ2 inh inactive and KCNQ2 enhance 0.44.
Screening Cc1ccc(/C=C/C(=O)c2ccccc2O)cc1 returned KCNQ2 inh inactive.
For Cc1cc(C)n(-c2nc3ccccc3nc2N2CCN(C(=O)c3ccc(Cl)cc3)CC2)n1 the results were KCNQ2 inh -8.4*, KCNQ2 enhance -8.4, KCNQ2 inh conf -32%*, KCNQ1 spec -30%*, CHO Tl ctr -24%* and KCNQ2 inh confirm active.
CCN(CC(=O)Nc1ccc(NC(C)=O)cc1)c1ccc(C(F)(F)F)cn1 was read as KCNQ2 inh inactive and KCNQ2 enhance 0.2.
Cc1ccccc1CSc1nnc(-c2cccs2)n1Cc1ccco1 was read as KCNQ2 inh -9.9*, KCNQ2 enhance -9.9, KCNQ2 inh conf inactive, KCNQ1 spec inactive and CHO Tl ctr inactive.
Screening C=CCOC(=O)C1=C[C@@H](c2csc3ccccc23)C[C@@H](OCCCCO)O1 returned KCNQ2 inh inactive.
Screening COc1ccc(CC(=O)NCC(=O)N/N=C(/C)c2ccco2)cc1 returned KCNQ2 inh inactive and KCNQ2 enhance 0.49.
